Several values for one entry are separate records, joined by “and”; a condition that tells them apart may be missing. Equal values may be shown once. Some structures have more than one record in an assay (separate samples or runs), and their calls can disagree. Activity calls are given as the source filed them. The calls were made as follows: active = hit-call score of the fitted dose curve at least 0.9, where 1 is the maximum; inactive = score below 0.9.
Assays:
[1] = read-out: Interferon-gamma inducible Protein 10 (IP10), CXCL10 (gene 3627); experiment: BSK_BE3C_IP10: BioMAP Diversity Plus: BE3C Assay for Interferon-gamma inducible Protein 10 (IP10) Biomarker Activity (AID 2283034); settings: primary human bronchial epithelial cells; actives raise or lower the signal
In short: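 IP-10 quantified by ELISA serves as the endpoint. Cells: primary human bronchial epithelium, read 24 h after compound addition. Activity is derived by bidirectional fitting with DMSO as negative control.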

[2] = read-out: Monokine induced gamma interferon (MIG), CXCL9 (gene 4283); experiment: BSK_BE3C_MIG: BioMAP Diversity Plus: BE3C Assay for Monokine induced gamma interferon (MIG) Biomarker Activity (AID 2283035); settings: primary human bronchial epithelial cells; actives raise or lower the signal;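 also: MIG protein measured by ELISA in BE3C cultures after 24 h of dosing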
In short: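 hu bronchial epithelial 1° cells, 24 h cpd; MIG by ELISA; bidirectional fit, DMSO = baseline.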

[3] = read-out: Transforming growth factor beta 1 (TGFb1), TGFB1 (gene 7040); experiment: BSK_BE3C_TGFb1: BioMAP Diversity Plus: BE3C Assay for Transforming growth factor beta 1 (TGFb1) Biomarker Activity (AID 2283036;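 also: TGF-b1 protein level measured by ELISA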); settings: primary human bronchial epithelial cells; actives raise or lower the signal
In short: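 Bronchial epithelial primary cells are treated with test chemical, then TGF-b1 is quantified by ELISA after 24 hours. Values derive from bidirectional fitting against DMSO, with cytotoxicity checked by SRB staining in parallel cultures.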

[4] = read-out: Plasminogen activator inhibitor-1 (PAI1), SERPINE1 (gene 5054); experiment: BSK_BE3C_PAI1: BioMAP Diversity Plus: BE3C Assay for Plasminogen activator inhibitor-1 (PAI1) Biomarker Activity (AID 2283037); settings: primary human bronchial epithelial cells; actives raise or lower the signal
In short: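 Values derive from bidirectional fitting against DMSO baseline of PAI-1 levels, measured by ELISA in human bronchial epithelial cells 24 h after compound addition.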

[5] = read-out: urokinase plasminogen activator (uPA), PLAU (gene 5328); experiment: BSK_BE3C_uPA: BioMAP Diversity Plus: BE3C Assay for urokinase plasminogen activator (uPA) Biomarker Activity (AID 2283038); settings: primary human bronchial epithelial cells; actives raise or lower the signal;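 also: uPA protein level quantified by ELISA in cell cultures; uPA read one day after compound addition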
In short: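 Using confluent primary human lung bronchial epithelial cultures, we dosed chemicals, waited 24 h, then ran a uPA ELISA, fitting bidirectionally against DMSO.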

[6] = read-out: Urokinase-type plasminogen activator receptor (uPAR), PLAUR (gene 5329); experiment: BSK_BE3C_uPAR: BioMAP Diversity Plus: BE3C Assay for Urokinase-type plasminogen activator receptor (uPAR) Biomarker Activity (AID 2283039); settings: primary human bronchial epithelial cells; actives raise or lower the signal;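 also: uPAR protein level measured by ELISA on the cells; cells exposed to compound for one day before measurement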
In short: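 Steps: dose human primary bronchial epithelial cells, incubate 24 h, measure uPAR by ELISA, then fit gain- or loss-of-signal response bidirectionally relative to DMSO.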

[7] = read-out: Interleukin-6 (IL6), IL6 (gene 3569); experiment: BSK_CASM3C_IL6: BioMAP Diversity Plus: CASM3C Assay for Interleukin-6 (IL6) Biomarker Activity for (AID 2283040); settings: primary human coronary artery smooth muscle cells; actives raise or lower the signal
[8] = read-out: Tissue plasminogen activator (tPA), PLAT (gene 5327); experiment: BSK_BE3C_tPA: BioMAP Diversity Plus: BE3C Assay for Tissue plasminogen activator (tPA) Biomarker Activity (AID 2283041); settings: primary human bronchial epithelial cells; actives raise or lower the signal
In short: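 Gain- or loss-of-signal in tPA, measured by ELISA, derived by bidirectional fitting against DMSO. Cells: human primary bronchial epithelial; read at 24 h after chemical dosing.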

[9] = read-out: Interleukin-8 (IL8), CXCL8 (gene 3576); experiment: BSK_CASM3C_IL8: BioMAP Diversity Plus: CASM3C Assay for Interleukin-8 (IL8) Biomarker Activity (AID 2283042); settings: primary human coronary artery smooth muscle cells; actives raise or lower the signal;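 also: IL-8 protein level quantified by ELISA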
[10] = read-out: Human Leukocyte Antigen - DR isotype (HLADR), HLA-DRA (gene 3122); experiment: BSK_CASM3C_HLADR: BioMAP Diversity Plus: CASM3C Assay for Human Leukocyte Antigen - DR isotype (HLADR) Biomarker Activity (AID 2283043); settings: primary human coronary artery smooth muscle cells; actives raise or lower the signal;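 also: cell-surface HLA-DR protein level quantified by ELISA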
[11] = read-out: Macrophage colony-stimulating factor (MCSF), CSF1 (gene 1435); experiment: BSK_CASM3C_MCSF: BioMAP Diversity Plus: CASM3C Assay for Macrophage colony-stimulating factor (MCSF) Biomarker Activity (AID 2283044); settings: primary human coronary artery smooth muscle cells; actives raise or lower the signal;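 also: M-CSF protein amount quantified by ELISA after 24 h exposure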
[12] = read-out: Low-density lipoprotein receptor (LDLR), LDLR (gene 3949); experiment: BSK_CASM3C_LDLR: BioMAP Diversity Plus: CASM3C Assay for Low-density lipoprotein receptor (LDLR) Biomarker Activity (AID 2283045); settings: primary human coronary artery smooth muscle cells; actives raise or lower the signal;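 also: LDLR protein level on the cell surface quantified by ELISA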
[13] = read-out: Monocyte Chemoattractant Protein-1 (MCP1), CCL2 (gene 6347); experiment: BSK_CASM3C_MCP1: BioMAP Diversity Plus: CASM3C Assay for Monocyte Chemoattractant Protein-1 (MCP1) Biomarker Activity (AID 2283046); settings: primary human coronary artery smooth muscle cells; actives raise or lower the signal;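 also: MCP-1 level quantified by ELISA 24 h after dosing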
[14] = BSK_CASM3C_Proliferation: Cell Proliferation Assessment in the BioMAP Diversity Plus: CASM3C Assay (AID 2283047); settings: primary human coronary artery smooth muscle cells;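 also: sulforhodamine B total protein stain as relative cell number at 560 nm; sub-confluent cells exposed 48 h before staining; fitted both ways against DMSO so gain or loss of cell number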
[15] = read-out: Monokine induced gamma interferon (MIG), CXCL9 (gene 4283); experiment: BSK_CASM3C_MIG: BioMAP Diversity Plus: CASM3C Assay for Monokine induced gamma interferon (MIG) Biomarker Activity (AID 2283048); settings: primary human coronary artery smooth muscle cells; actives raise or lower the signal;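 also: MIG protein level measured by ELISA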
[16] = read-out: serum amyloid A (SAA), SAA1 (gene 6288); experiment: BSK_CASM3C_SAA: BioMAP Diversity Plus: CASM3C Assay for serum amyloid A (SAA) Biomarker Activity (AID 2283049); settings: primary human coronary artery smooth muscle cells; actives raise or lower the signal;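 also: SAA protein level quantified by ELISA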
[17] = BSK_CASM3C_SRB: Viability Assessment in the BioMAP Diversity Plus: CASM3C Assay (AID 2283050); settings: primary human coronary artery smooth muscle cells;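 also: total protein by SRB staining as cytotoxicity measure in parallel cultures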
[18] = read-out: Thrombomodulin, THBD (gene 7056); experiment: BSK_CASM3C_Thrombomodulin: BioMAP Diversity Plus: CASM3C Assay for Thrombomodulin Biomarker Activity (AID 2283051); settings: primary human coronary artery smooth muscle cells; actives raise or lower the signal;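 also: thrombomodulin protein level measured by ELISA 24 h after dosing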
[19] = read-out: Tissue Factor, F3 (gene 2152); experiment: BSK_CASM3C_TissueFactor: BioMAP Diversity Plus: CASM3C Assay for Tissue Factor Biomarker Activity (AID 2283052); settings: primary human coronary artery smooth muscle cells; actives raise or lower the signal;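 also: cell surface tissue factor protein level read by ELISA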
[20] = read-out: Interferon-gamma inducible Protein 10 (IP10), CXCL10 (gene 3627); experiment: BSK_hDFCGF_IP10: BioMAP Diversity Plus: hDFCGF Assay for Interferon-gamma inducible Protein 10 (IP10) Biomarker Activity (AID 2283053); settings: primary human foreskin fibroblasts; actives raise or lower the signal
In short: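 Cells: human dermal foreskin fibroblasts. Exposure: 24 h post-dosing. Detection: IP-10 ELISA, with values expressed against DMSO controls and fitted in both directions.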

Measured: AC50

CCOP(=S)(OCC)SCSc1ccc(Cl)cc1
active: [13] 0.272 µM | [19] 16.5 µM | [20] 8.28 µM
inactive: [1] | [2] | [3] | [4] | [5] | [6] | [7] | [8] | [9] | [10] | [11] | [12] | [14] | [15] | [16] | [17] | [18]

O=P(OCC(Br)CBr)(OCC(Br)CBr)OCC(Br)CBr (centres undefined)
inactive: [1] | [2] | [3] | [4] | [5] | [6] | [7] | [8] | [9] | [10] | [11] | [13] | [15] | [16] | [17] | [18] | [19] | [20]
active: [14] 3.51 µM

C=CC(=O)OCC(F)(F)C(F)F
active: [7] 22.9 µM | [8] 14.9 µM | [10] 36.3 µM and 38.8 µM | [11] 30 µM and 18.2 µM | [14] 30 µM | [15] 30 µM and 16.9 µM | [16] 30 µM | [17] 39.8 µM and 43.6 µM | [18] 37.3 µM and 24.9 µM | [20] 34.9 µM and 29.2 µM
inactive: [1] | [2] | [4] | [5] | [6] | [7] | [8] | [9] | [12] | [13] | [16] | [19]

CCOS(=O)(=O)OCC
inactive: [1] | [2] | [3] | [4] | [5] | [6] | [7] | [8] | [9] | [10] | [11] | [12] | [13] | [14] | [15] | [16] | [17] | [18] | [19] | [20]

COC(=O)C(F)(F)C(F)(F)OC(F)(C(F)(F)F)C(F)(F)OC(F)=C(F)F (centres undefined)
active: [20] 5.35 µM and 2.92 µM
inactive: [1] | [2] | [4] | [5] | [6] | [7] | [8] | [9] | [10] | [11] | [12] | [13] | [14] | [15] | [16] | [17] | [18] | [19]

O=P(Oc1ccccc1)(Oc1ccccc1)Oc1ccccc1
active: [1] 26.3 µM | [4] 10.6 µM | [12] 29.5 µM | [14] 26 µM | [18] 29.6 µM
inactive: [2] | [3] | [5] | [6] | [7] | [8] | [9] | [10] | [11] | [13] | [15] | [16] | [17] | [19] | [20]

Cc1ccc2c(c1N)C(=O)c1ccccc1C2=O
inactive: [1] | [2] | [3] | [4] | [5] | [6] | [7] | [8] | [9] | [10] | [12] | [13] | [14] | [15] | [16] | [17] | [18] | [19] | [20]
